# Laboratory results: the supplement of paper PMC11732987, “Enantioselective OTUD7B fragment discovery through chemoproteomics screening and high-throughput optimisation” (Communications Chemistry, 2025)
# A number with no mark means an inactive call.
# Tests used:
# Assay in all cases: log2 ratio of Biotin-Ahx-Ub-VS probe labelling (fragment/DMSO); higher = less target engagement (more negative = stronger competition), active = hit call of the paper (q ≤ 0.05, log2 ratio ≤ -1)
# Details in all cases: compound concentration: 200 uM; treatment time: 3 h
# [1] = biological target: T1, ALG13 (UniProt Q9NP73)
# T1 sequence (whole entry): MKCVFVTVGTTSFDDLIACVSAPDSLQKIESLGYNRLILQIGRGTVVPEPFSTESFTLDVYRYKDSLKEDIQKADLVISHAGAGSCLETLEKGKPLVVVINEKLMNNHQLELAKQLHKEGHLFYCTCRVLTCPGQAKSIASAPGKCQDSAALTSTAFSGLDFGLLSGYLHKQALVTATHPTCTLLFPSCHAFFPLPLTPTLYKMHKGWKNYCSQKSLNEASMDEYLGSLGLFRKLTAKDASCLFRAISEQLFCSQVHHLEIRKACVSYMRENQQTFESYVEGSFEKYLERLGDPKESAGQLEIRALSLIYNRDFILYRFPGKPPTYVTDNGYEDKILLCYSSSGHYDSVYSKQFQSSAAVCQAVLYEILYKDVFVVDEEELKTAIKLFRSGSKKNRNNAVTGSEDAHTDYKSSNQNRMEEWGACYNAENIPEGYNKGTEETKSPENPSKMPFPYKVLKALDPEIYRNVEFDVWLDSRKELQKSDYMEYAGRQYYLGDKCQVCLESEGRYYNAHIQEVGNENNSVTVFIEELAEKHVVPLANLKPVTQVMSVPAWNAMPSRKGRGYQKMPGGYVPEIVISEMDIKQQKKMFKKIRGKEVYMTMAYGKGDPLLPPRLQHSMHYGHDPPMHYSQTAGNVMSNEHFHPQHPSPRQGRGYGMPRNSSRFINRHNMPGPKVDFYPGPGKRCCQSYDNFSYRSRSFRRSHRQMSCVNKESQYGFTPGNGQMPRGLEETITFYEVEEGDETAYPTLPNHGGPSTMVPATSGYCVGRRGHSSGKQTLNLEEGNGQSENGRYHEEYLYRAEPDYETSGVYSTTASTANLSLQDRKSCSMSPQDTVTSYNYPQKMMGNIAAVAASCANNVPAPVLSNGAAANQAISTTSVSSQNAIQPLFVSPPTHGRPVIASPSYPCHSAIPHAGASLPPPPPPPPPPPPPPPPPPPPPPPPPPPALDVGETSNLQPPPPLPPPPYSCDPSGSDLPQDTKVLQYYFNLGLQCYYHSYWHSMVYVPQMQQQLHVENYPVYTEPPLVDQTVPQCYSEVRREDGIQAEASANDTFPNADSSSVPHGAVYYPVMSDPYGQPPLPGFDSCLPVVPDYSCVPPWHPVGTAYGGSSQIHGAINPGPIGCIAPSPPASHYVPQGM
# How it was run: (§1)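 Triplicate samples of HEK293T lysate, 495 µg each, received fragment at 200 µM or vehicle for 3 h, followed by Biotin-Ahx-Ub-VS (0.5 µM final) for 1 h. After NeutrAvidin enrichment of labelled DUBs and LysC/trypsin digestion, peptides were run by diaPASEF LC-MS/MS. The values are average log2 fragment/vehicle ratios from global-median-normalised Spectronaut label-free quantities, tested by unpaired t-test on proteins having ≥2 unique peptides.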
# [2] = biological target: ATXN3 (UniProt P54252)
# How it was run: as §1
# [3] = biological target: T2, BAP1 (UniProt Q92560)
# T2 sequence (whole entry): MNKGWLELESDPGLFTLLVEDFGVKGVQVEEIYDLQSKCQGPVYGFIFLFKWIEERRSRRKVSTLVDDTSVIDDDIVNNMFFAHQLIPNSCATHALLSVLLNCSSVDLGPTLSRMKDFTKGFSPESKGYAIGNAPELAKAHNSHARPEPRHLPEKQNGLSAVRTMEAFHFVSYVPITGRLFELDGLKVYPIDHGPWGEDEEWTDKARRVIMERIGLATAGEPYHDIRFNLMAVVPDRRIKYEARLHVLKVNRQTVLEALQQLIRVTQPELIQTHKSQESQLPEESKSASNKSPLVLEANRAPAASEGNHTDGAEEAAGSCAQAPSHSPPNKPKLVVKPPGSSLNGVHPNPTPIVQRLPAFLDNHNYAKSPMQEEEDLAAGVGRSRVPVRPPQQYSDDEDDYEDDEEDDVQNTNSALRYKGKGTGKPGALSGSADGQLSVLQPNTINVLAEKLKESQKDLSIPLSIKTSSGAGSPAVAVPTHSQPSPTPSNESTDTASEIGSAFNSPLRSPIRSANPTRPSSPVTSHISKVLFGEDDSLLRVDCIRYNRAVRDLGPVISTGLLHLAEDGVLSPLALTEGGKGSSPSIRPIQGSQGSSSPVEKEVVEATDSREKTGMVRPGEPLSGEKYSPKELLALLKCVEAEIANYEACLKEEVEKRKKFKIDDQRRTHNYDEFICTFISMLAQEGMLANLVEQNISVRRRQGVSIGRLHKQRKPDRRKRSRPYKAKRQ
# How it was run: as §1
# [4] = biological target: EIF3F (UniProt O00303)
# How it was run: as §1
# [5] = biological target: EIF3H (UniProt O15372)
# How it was run: as §1
# [6] = biological target: T3, FAM105A (UniProt Q9NUU6)
# T3 sequence (whole entry): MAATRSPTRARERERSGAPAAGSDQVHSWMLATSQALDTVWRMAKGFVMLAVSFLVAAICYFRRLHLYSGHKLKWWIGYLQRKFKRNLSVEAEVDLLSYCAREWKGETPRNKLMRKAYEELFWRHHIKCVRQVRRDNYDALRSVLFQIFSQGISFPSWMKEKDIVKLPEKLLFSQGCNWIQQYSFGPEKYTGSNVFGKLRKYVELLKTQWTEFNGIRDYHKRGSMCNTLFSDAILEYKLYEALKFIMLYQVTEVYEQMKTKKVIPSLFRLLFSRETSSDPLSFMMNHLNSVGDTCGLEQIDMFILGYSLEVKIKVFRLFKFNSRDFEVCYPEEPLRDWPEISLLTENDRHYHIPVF
# How it was run: as §1
# [7] = biological target: OTUB1 (UniProt Q96FW1)
# How it was run: as §1
# [8] = biological target: T4, OTUD4 (UniProt Q01804)
# T4 sequence (whole entry): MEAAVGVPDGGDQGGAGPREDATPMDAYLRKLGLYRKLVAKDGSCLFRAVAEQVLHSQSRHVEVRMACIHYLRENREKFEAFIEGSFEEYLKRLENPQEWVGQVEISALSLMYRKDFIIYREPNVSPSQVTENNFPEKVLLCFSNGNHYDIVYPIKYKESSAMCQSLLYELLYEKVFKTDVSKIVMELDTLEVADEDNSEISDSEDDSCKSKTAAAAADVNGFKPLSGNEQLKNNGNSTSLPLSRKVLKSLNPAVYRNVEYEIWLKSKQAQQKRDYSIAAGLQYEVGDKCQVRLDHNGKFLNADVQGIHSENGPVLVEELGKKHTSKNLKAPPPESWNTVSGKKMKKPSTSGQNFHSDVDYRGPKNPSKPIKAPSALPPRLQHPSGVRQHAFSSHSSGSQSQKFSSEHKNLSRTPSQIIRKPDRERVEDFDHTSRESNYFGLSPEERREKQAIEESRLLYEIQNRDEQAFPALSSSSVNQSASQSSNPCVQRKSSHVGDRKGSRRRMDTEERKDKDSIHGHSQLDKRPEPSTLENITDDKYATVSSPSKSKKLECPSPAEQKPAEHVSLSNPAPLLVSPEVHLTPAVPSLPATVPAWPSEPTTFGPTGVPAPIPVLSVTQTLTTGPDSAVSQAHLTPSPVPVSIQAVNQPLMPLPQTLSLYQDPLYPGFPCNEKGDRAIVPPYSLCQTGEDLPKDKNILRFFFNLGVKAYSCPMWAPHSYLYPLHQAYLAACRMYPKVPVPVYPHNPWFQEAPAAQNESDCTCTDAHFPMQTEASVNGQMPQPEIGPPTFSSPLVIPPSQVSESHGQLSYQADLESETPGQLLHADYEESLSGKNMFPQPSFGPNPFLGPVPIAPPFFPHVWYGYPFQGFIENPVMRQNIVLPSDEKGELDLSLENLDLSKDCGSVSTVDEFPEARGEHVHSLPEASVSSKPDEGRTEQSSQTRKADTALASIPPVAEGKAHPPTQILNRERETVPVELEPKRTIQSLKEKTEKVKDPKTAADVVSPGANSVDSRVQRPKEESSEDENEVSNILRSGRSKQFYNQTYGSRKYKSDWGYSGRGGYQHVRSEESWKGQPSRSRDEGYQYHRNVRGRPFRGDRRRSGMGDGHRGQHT
# How it was run: as §1
# [9] = biological target: T5, OTUD5 (UniProt Q96G74)
# T5 sequence (whole entry): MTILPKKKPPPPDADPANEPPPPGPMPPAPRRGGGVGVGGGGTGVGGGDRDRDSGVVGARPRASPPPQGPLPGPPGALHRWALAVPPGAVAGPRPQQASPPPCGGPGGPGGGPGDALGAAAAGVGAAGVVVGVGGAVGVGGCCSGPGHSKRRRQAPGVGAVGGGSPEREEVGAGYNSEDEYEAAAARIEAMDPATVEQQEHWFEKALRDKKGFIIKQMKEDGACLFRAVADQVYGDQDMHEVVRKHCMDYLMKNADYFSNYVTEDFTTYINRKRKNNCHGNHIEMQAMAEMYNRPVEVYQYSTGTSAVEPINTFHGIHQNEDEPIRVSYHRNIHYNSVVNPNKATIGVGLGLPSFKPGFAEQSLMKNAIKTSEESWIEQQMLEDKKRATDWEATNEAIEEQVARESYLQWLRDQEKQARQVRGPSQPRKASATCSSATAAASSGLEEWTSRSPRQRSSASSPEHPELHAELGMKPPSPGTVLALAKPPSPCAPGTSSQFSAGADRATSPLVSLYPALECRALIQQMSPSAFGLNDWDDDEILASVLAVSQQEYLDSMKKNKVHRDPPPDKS
# How it was run: as §1
# Sequence of OTUB1 (Q96FW1 whole entry): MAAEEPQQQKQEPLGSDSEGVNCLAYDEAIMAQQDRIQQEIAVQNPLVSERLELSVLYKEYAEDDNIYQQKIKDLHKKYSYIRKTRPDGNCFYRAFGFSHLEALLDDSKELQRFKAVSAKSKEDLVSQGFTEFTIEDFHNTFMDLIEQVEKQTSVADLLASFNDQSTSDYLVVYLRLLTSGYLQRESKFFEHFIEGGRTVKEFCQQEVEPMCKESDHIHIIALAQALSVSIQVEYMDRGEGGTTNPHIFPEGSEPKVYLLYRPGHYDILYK
# Sequence of ATXN3 (P54252 whole entry): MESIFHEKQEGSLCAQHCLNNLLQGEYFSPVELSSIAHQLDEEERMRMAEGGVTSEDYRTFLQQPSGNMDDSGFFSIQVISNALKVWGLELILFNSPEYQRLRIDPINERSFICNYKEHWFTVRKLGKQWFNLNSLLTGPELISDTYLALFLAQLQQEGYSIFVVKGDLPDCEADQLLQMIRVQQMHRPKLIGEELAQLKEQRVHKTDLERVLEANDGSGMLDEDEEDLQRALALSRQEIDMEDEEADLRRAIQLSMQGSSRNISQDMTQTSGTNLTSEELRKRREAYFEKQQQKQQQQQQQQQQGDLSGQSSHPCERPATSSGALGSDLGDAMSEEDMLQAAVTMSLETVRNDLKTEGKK
# Sequence of EIF3F (O00303 whole entry): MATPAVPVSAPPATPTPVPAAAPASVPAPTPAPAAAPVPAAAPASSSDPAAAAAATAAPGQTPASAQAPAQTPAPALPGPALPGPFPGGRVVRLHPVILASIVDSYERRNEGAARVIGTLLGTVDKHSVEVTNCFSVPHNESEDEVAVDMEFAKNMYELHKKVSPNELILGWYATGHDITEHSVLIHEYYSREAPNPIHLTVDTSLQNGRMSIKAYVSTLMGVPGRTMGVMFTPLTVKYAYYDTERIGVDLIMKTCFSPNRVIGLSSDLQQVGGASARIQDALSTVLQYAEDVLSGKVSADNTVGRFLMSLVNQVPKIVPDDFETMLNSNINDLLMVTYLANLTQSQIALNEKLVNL
# Sequence of EIF3H (O15372 whole entry): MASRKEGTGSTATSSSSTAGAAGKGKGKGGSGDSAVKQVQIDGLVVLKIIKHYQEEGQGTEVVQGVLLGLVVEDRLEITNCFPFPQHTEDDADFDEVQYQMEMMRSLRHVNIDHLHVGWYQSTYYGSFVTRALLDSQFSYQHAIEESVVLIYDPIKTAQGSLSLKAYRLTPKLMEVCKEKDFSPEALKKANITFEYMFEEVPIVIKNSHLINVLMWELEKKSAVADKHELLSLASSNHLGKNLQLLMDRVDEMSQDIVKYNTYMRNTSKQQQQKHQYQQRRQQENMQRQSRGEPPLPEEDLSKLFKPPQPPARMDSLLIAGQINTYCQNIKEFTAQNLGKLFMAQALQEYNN
compound,measurement,setting,value
Cc1noc(C)c1CNC(=O)CCl,log2 ratio of Biotin-Ahx-Ub-VS probe labelling,[1],-0.968
same,log2 ratio of Biotin-Ahx-Ub-VS probe labelling,[2],-0.884
same,log2 ratio of Biotin-Ahx-Ub-VS probe labelling,[3],-2.03 (active)
same,log2 ratio of Biotin-Ahx-Ub-VS probe labelling,[4],-0.561
same,log2 ratio of Biotin-Ahx-Ub-VS probe labelling,[5],0.0244
same,log2 ratio of Biotin-Ahx-Ub-VS probe labelling,[6],0.341
same,log2 ratio of Biotin-Ahx-Ub-VS probe labelling,[7],-0.618
same,log2 ratio of Biotin-Ahx-Ub-VS probe labelling,[8],-0.737
same,log2 ratio of Biotin-Ahx-Ub-VS probe labelling,[9],-0.764
